Measurements taken from PubChem BioAssay (NCATS).
A number with no mark means an inactive call. Calls of active or inactive are those of the source. No rule for the calls is given here.

Experiments:
[1] = target: Nuclear receptor subfamily 1 group I member 2 (Rattus norvegicus) (UniProt Q9R1A7); test: qHTS assay for small molecule activators of the rat pregnane X receptor (rPXR) signaling pathway (AID 651751); settings: rPXR reporter cells, luciferase (One-Glo), 24 h
[2] = qHTS assay for small molecule activators of the human pregnane X receptor (PXR) signaling pathway (AID 720659); settings: DPX-2 HepG2 CYP3A4-luciferase, 24 h; series mostly up to 92.3 µM
Also: 0% is about no effect.

Sequence of Nuclear receptor subfamily 1 group I member 2 (Rattus norvegicus) (Q9R1A7 whole entry, looked up): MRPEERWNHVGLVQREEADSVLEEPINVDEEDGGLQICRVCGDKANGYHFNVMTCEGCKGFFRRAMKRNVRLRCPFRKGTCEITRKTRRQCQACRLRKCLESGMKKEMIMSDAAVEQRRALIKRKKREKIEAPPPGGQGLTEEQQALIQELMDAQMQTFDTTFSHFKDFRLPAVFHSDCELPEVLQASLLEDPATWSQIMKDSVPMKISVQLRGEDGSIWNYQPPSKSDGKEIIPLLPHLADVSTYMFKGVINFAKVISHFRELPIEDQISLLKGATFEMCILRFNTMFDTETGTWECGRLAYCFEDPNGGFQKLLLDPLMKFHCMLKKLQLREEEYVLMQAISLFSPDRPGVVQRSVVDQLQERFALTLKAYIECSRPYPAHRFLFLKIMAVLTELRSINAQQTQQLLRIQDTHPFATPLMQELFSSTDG

SMILES | max response [1] [%] | outcome [2]
OC[C@@H](O)[C@@H](O)[C@H](O)[C@@H](O)CO | 14.3 | inactive
Cc1cc(O)c2c(c1)C(=O)c1cccc(O)c1C2=O | -1.64 | inactive
CC(C=CC1=C(C)CCCC1(C)C)=CC=CC(C)=CC(=O)Nc1ccc(O)cc1 | – | inactive
O=C1c2cccc(O)c2C(=O)c2c(O)cc(CO)cc21 | -0.0257 | inactive
